# APE1 inh-1 – qHTS Assay for Inhibitors of the Human Apurinic/apyrimidinic Endonuclease 1 (APE1). DNA repair nuclease/redox regulator APEX1 (Homo sapiens), P27695. recombinant APE1, TAMRA/BHQ-2 abasic DNA cleavage fluorescence. Potency, µM (highest dose often 65.8 µM), for the others: top-dose activity change, negative = inhibition, usual class: inhibitors. 350,000 compounds, 0.35% hits. AID 2517, 2012;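 note: potency is the fitted concentration of half-maximal effect; plate controls were vehicle for no effect and reference inhibitor for full effect; nearly all actives have a fitted effect of over 55% in size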
#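 APE1 at 0.75 nM preincubated 15 min at room temperature with compound. Reaction then started with 50 nM double-stranded THF-abasic substrate labelled with TAMRA/BHQ-2, and 525/598 nm fluorescence read kinetically. Activity taken as third-minus-first read difference, normalized to DMSO and NSC13755 controls.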
# RGS12 GoLoco inh-1 – qHTS Assay for Inhibitors of RGS12 GoLoco Motif Activity (Red Fluorophore) | Guanine nucleotide-binding protein G(i) subunit alpha-1 (Homo sapiens), P63096 | Gai1:RGS12 GoLoco peptide FP, rhodamine, 10 min | Potency, µM (highest dose often 61.6 µM), for the others: at the top dose activity, negative = inhibition, hits mostly inhibitors | 230,000 compounds, 0.44% hits | AID 880, 2007; active = well fitted inhibition curve with a large enough effect, not every such curve was filed as active; inactive = no such curve, though single readings can be large or run the other way; note: potency is the fitted concentration of half-maximal effect; % is set by controls: 0 for no effect and ±100 for the full control effect; nearly all actives have a fitted effect of over 30% in size
# BLM helicase inh – qHTS Assay for Inhibitors of Bloom's syndrome helicase (BLM); RecQ-like DNA helicase BLM (Homo sapiens), P54132; recombinant BLM DNA unwinding, fluorescence dequenching; Potency, µM (titrated, usually from 56.1 µM), for inactives: at the highest dose activity change, negative = inhibition, usual class: inhibitors; 350,000 compounds, 0.2% hits; AID 2528, 2010;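 note: potency is the fitted concentration of half-maximal effect; plate controls were vehicle for no effect and no enzyme for full effect; nearly all actives have a fitted effect of over 35% in size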
# RECQ1 inh – qHTS Assay for Inhibitors of RecQ-Like Dna Helicase 1 (RECQ1). RECQ1 DNA unwinding, red fluorescence kinetic read. Potency, µM (top dose mostly 57.3 µM), for inactives: at the top dose activity, negative = inhibition, actives largely listed as inhibitors. 240,000 compounds, 0.54% hits;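 note: potency is the fitted concentration of half-maximal effect; plate controls were vehicle for no effect and no enzyme for full effect; nearly all actives have a fitted effect of over 30% in size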
#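 RECQ1T1 50 nM; forked duplex (20 bp + 30-nt ss tails) 200 nM, ATP 2 mM final; pH 8.0, 2 mM MgCl2, 2.5 ug/ml poly(dI-dC); 15 min compound preincubation; discontinuous kinetic read over 2 h at RT.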
# TexasRed fluor – Total Fluorescence Counterscreen for Inhibitors of the Interaction of Thyroid Hormone Receptor and Steroid Receptor Coregulator 2 | TRb/SRC2 Texas Red total fluorescence interference | Potency, µM (doses to about 106 µM), for inactives: at the highest dose fluorescence change, negative = quenching | 280,000 compounds, 0.29% hits; active = well fitted curve in either direction with a large enough effect; inconclusive = small, poorly fitted or top-dose-only effect; note: potency is the fitted concentration of half-maximal effect; % is set by controls: 0 for no effect and ±100 for the full control effect
#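 Human TRb ligand-binding domain at 0.6 uM with 20 nM Texas Red SRC2 peptide in Tris buffer containing 1 uM T3 and 5% DMSO, incubated with compound 5 h at ambient temperature. Total fluorescence (555/632 nm) calculated as parallel + 2 × perpendicular.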
# TRb SRC2 PPI – qHTS for Inhibitors of the Interaction of Thyroid Hormone Receptor and Steroid Receptor Coregulator 2; TRbeta-SRC2 peptide binding, fluorescence polarization; receptor liganded with 1 µM T3; 280,000 compounds, 0.065% hits; Potency, µM (titrated, usually from 106 µM), inactives show top-dose activity change, negative = inhibition, hits mostly inhibitors; Thyroid hormone receptor beta (Homo sapiens), P10828;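 note: potency is the fitted concentration of half-maximal effect; plate controls were bound peptide for no effect and peptide without receptor for full effect; nearly all actives have a fitted effect of over 50% in size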
#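 TRb LBD 0.6 uM + Texas Red SRC2 peptide 20 nM, 1 uM T3, Tris buffer w/ 5% DMSO; compound pinned, 5 h RT; FP read ex 555/em 632; normalized to unbound and bound controls.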
# RGS12 GoLoco inh-2 – Confirmation qHTS Assay for Inhibitors of RGS12 GoLoco Motif Activity (Red Fluorophore) | shares compounds with RGS12 GoLoco inh-1 | Gai1/rhodamine-RGS12 GoLoco peptide fluorescence polarization | Potency, µM (highest dose often 57.1 µM), without a hit: at the highest dose activity, negative = inhibition, usual class: inhibitors | 110 compounds, 50% hits
# APE1 dye cs – Counterscreen for APE1 Inhibitors: Fluorescent Dye Displacement Assay; 480 compounds, 7% hits; shares compounds with APE1 inh-1; Potency, µM (doses to about 28.5 µM), for inactives: top-dose activity change, negative = inhibition, actives largely listed as inhibitors; DNA fluorescent dye displacement counterscreen, fluorescence;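 note: loss of thiazole orange fluorescence as the dye is displaced from duplex DNA; potency is the fitted concentration of half-maximal effect; 0% = ThO with dsDNA and no compound and -100% = ThO without dsDNA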
# Endo IV inh – Counterscreen for APE1 Inhibitors: qHTS Assay for Inhibitors of Endonuclease IV | E. coli Endo IV, fluorogenic AP-site DNA cleavage | shares compounds with APE1 inh-1 | 560 compounds, 4% hits | Potency, µM (doses to about 27.1 µM), for inactives: at the highest dose activity change, negative = inhibition, hits mostly inhibitors;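 note: potency is the fitted concentration of half-maximal effect; plate controls were uninhibited enzyme wells for no effect and no enzyme buffer wells for full effect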
# APE1 inh-2 – Confirmation qHTS Assay for Inhibitors of the Human Apurinic/apyrimidinic Endonuclease 1 (APE1); shares compounds with APE1 inh-1; Potency, µM (doses to about 57.1 µM), for inactives: top-dose activity change, negative = inhibition, hits mostly inhibitors; AID 2572, 2010; purified APE1, fluorogenic abasic-site DNA cleavage; 750 compounds, 44% hits; note: potency is the fitted concentration of half-maximal effect; % is set by controls: 0 for no effect and ±100 for the full control effect; nearly all actives have a fitted effect of over 30% in size
# APE1 FP – qHTS FP-Based Assay for Inhibitors of the Human Apurinic/apyrimidinic Endonuclease 1 (APE1); shares compounds with APE1 inh-1; APE1 binding to TAMRA-labelled double-stranded DNA, fluorescence polarization displacement; Potency, µM (series often up to 28.5 µM), without a hit: at the highest dose activity, negative = inhibition, hits mostly inhibitors; 480 compounds, 7% hits; note: potency is the fitted concentration of half-maximal effect; % is set by controls: 0 for no effect and ±100 for the full control effect
# RECQ1 inh conf – Confirmation qHTS Assay for Inhibitors of RecQ-Like Dna Helicase 1 (RECQ1) | shares compounds with RECQ1 inh | RECQ1 helicase DNA unwinding, fluorescence | Potency, µM (series often up to 229 µM), for the others: at the top dose activity change, negative = inhibition, actives largely listed as inhibitors | 610 compounds, 28% hits | AID 2708, 2010; note: potency is the fitted concentration of half-maximal effect; % is set by controls: 0 for no effect and ±100 for the full control effect; nearly all actives have a fitted effect of over 45% in size
# RECQ1 ADP FP – Counterscreen for RECQ1 Inhibitors: ADP Fluorescence Polarization Displacement Assay; shares compounds with RECQ1 inh; Potency, µM (titrated, usually from 228 µM), for the others: top-dose activity change, negative = inhibition, usual class: inhibitors; AID 2711, 2010; 530 compounds, 27% hits; ADP fluorescence polarization displacement counterscreen; note: potency is the fitted concentration of half-maximal effect; % is set by controls: 0 for no effect and ±100 for the full control effect; nearly all actives have a fitted effect of over 45% in size
# The depositor's hits bear a star; i = inactive; ? = inconclusive; nt = not tested or not shown; ! = a repeat was not active; [ ] = remark or other dose. An excerpt weighted towards active compounds, which were near 0.9% of everything screened. Unless noted, calls come from the whole dose curve; as a rule, active = well fitted curve in the direction sought with a large enough effect; inconclusive = small, poorly fitted or top-dose-only effect, or another doubt; inactive = no such curve, though single readings can be large; an effect the other way counts as inactive or inconclusive.
SMILES,APE1 inh-1,RGS12 GoLoco inh-1,BLM helicase inh,RECQ1 inh,TexasRed fluor,TRb SRC2 PPI,Endo IV inh,APE1 inh-2,others
COc1ccc2c(c1OC)C(=O)OC2C1c2cc3c(cc2CCN1C)OCO3 (centres undefined),1%,20µM*!,1%,18%,-1%,-1%,nt,nt,RGS12 GoLoco inh-2=1%
CS/C(C)=N/OC(=O)N(C)SN(C)C(=O)O/N=C(\C)SC,nt,nt,nt,nt,5%[201 µM],0%[201 µM],nt,nt,
CCOP(=S)(OCC)SCCl,nt,nt,nt,nt,-2%[201 µM],0%[201 µM],nt,nt,
CC1Cc2ccccc2N1NC(=O)c1ccc(Cl)c(S(N)(=O)=O)c1 (centres undefined),2.2µM*!,8%,-8%,-5%,2%,4%,18%[57.1 µM],-10%,APE1 dye cs=1%[57.1 µM];APE1 FP=8%[57.1 µM]
CC(=O)N1CCCSC1=Nc1ccccc1,-7%,6%,-3%,0%,-1%,5%,nt,nt,
CC[C@@]1(O)CC(O)c2c(cc3c(c2O)C(=O)c2c(O)ccc(O)c2C3=O)C1C(=O)OC (some centres undefined),?,2.8µM*,?,4µM*,?,-10%,nt,nt,RGS12 GoLoco inh-2=5µM*;RECQ1 inh conf=50µM*;RECQ1 ADP FP=0.89µM*
CC(C)CC(=O)Nc1ccc(C(=O)Cn2c(=O)oc3ccccc32)cc1,?,8%,-12%,-4%,-4%,0%,-4%,?,APE1 dye cs=-8%;APE1 FP=4%
CCC(CO)(C(=O)OC1C[N+]2(C)CCC1CC2)c1ccccc1 (centres undefined),-1%,16µM*,1%,-1%,-6%,-3%,nt,nt,RGS12 GoLoco inh-2=16µM*
Cc1ccccc1NC(=O)CCl,-1%,11%,1%,-6%,3%,10%,nt,nt,
COc1ccc(CN2C(=O)NC(=O)/C(=C/c3ccoc3)C2=O)cc1,8.9µM*,21%,-20%,?,28%,21%,-9%,4µM*,APE1 dye cs=0%;APE1 FP=?
O=C(O)Cn1cc(/C=C2\C(=O)NC(=O)N(Cc3ccco3)C2=O)c2ccccc21,7.9µM*,127%,77%,14µM*,-18%,15%,22%,11µM*,APE1 dye cs=?;APE1 FP=-3%
COC(=O)/C=C(\C)OP(=O)(OC)OC,nt,nt,nt,nt,-1%[201 µM],-3%[201 µM],nt,nt,
CC1(C(=O)Nc2ccc(O)c(Cl)c2Cl)CCCCC1,nt,nt,nt,nt,-3%[201 µM],-2%[201 µM],nt,nt,
O=C1NC(=O)N(c2ccccc2)C(=O)/C1=C\c1ccc([N+](=O)[O-])s1,?,101%,-6%,?,-3%,9%,nt,nt,
Oc1ccc2c3c1OC1C(O)CC[C@]4(O)C(C2)N(CC2CCC2)CC[C@]314 (some centres undefined),2%,28µM*,-6%,14%,2%,3%,nt,nt,RGS12 GoLoco inh-2=1%
CCc1ccc(N2C(=O)NC(=O)/C(=C\C=C\c3ccco3)C2=O)cc1,?,88%,-1%,8.9µM*,10%,5%,nt,nt,RECQ1 inh conf=?;RECQ1 ADP FP=50µM*
CN(C)C1C(=O)C(C(N)=O)=C(O)[C@@]2(O)C(=O)C3=C(O)c4c(O)cccc4[C@@](C)(O)C3[C@H](O)C12 (some centres undefined),12%,-19%,-10%,-3%,?,-5%,nt,nt,
CS(=O)(=O)NC(=O)c1cc(Oc2ccc(C(F)(F)F)cc2Cl)ccc1[N+](=O)[O-],nt,nt,nt,nt,-1%[201 µM],4%[201 µM],nt,nt,
O=C(O)[C@@H](Br)[C@H](Br)C(=O)O,nt,4%[14.2 µM],nt,nt,nt,nt,nt,nt,
CCCC[N+]12CCC(CC1)C(C(=O)c1cccs1)C2 (centres undefined),-2%,6.3µM*,0%,i,1%,0%,nt,nt,RGS12 GoLoco inh-2=16µM*
CCCCOC(C)=O,2%,-3%,nt,0%,-3%,0%,nt,nt,
